Consider nine compounds from PubChem BioAssay (NCI).

Values joined by “and” are separate entries in the source; they are usually repeats but may differ in a detail not shown here. Equal entries are not always repeated. The panel holds about 83,000 compounds, 20% with a hit somewhere; the sample as a whole holds those more often.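 Assay: single dose, 48 h. Readout: percent growth (0 = no net growth; negative = cell death). Active: <10.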 A number with no mark means an inactive call. Active and inactive are the calls of the source.

Among the test systems are RPMI-8226 leukemia; OVCAR-8 ovarian; OVCAR-5 ovarian; OVCAR-4 ovarian; SK-OV-3 ovarian; IGROV1 ovarian; OVCAR-3 ovarian; HS 578T breast; NCI/ADR-RES ovarian; T-47D breast; MDA-MB-435 melanoma; SW-620 colon; MCF7 breast; HCC-2998 colon; KM12 colon; MDA-MB-468 breast; BT-549 breast; HCT-116 colon.
What all share (assay): NCI-60 one-dose screen, 48 h (100 = growth as untreated, 0 = no growth, -100 = all killed)
Holding throughout (conditions): 10 µM

With `NC1=NC(c2ccccc2Cl)N=C(Nc2nn[nH]n2)N1` (centres undefined), the growth in the assay on RPMI-8226 leukemia is 99.2%; in the assay on OVCAR-8 ovarian it was 102%; with OVCAR-5 ovarian, 118%; in the assay on OVCAR-4 ovarian, 99.8%; with SK-OV-3 ovarian it was 123%; with IGROV1 ovarian, 115%. For the same compound, the growth was 107% in the assay on OVCAR-3 ovarian; 103% in the assay with HS 578T breast; 104% in the assay on NCI/ADR-RES ovarian; 99.1% in the assay on T-47D breast; 102% in the assay on MDA-MB-435 melanoma; 106% with SW-620 colon. Further, the growth in the assay with MCF7 breast is 93.3%; in the assay on HCC-2998 colon it was 104%; in the assay on KM12 colon it was 100%; with MDA-MB-468 breast, 103%.

As for `COc1ccc(-c2nc(S(=O)(=O)c3ccc(C)cc3)c(S(=O)(=O)CC(=O)N(C)Cc3ccccc3)o2)cc1`, the growth is -35.3% (active) in the assay with RPMI-8226 leukemia; 29.2% in the assay with OVCAR-8 ovarian; 63.1% in the assay with OVCAR-5 ovarian; 68.5% with OVCAR-4 ovarian; 98.4% with SK-OV-3 ovarian; 66.3% in the assay on IGROV1 ovarian. The growth with OVCAR-3 ovarian is 1.33% (active); with HS 578T breast, 67.2%; with T-47D breast, -57.8% (active); in the assay on BT-549 breast it was 72.6%; with MDA-MB-435 melanoma, 32%; with SW-620 colon it was 9.27% (active). Also, the growth was 7.73% (active) in the assay on MCF7 breast; 6.34% (active) with HCT-116 colon; 46.6% in the assay on HCC-2998 colon; 57.5% in the assay on KM12 colon; -38.8% (active) in the assay on MDA-MB-468 breast.

For `Cc1ccc(C(=O)Nc2ccc(-n3c(C)nc4c(cnn4-c4ccccc4)c3=O)cc2)cc1`, the growth in the assay on RPMI-8226 leukemia is 58.4%; with OVCAR-8 ovarian it was 76.8%; with OVCAR-5 ovarian it was 86%; with OVCAR-4 ovarian, 49.8%; in the assay with SK-OV-3 ovarian, 97.4%; with IGROV1 ovarian it was 71.6%. Also, the growth was 97% in the assay on OVCAR-3 ovarian; 84.8% in the assay on HS 578T breast; 52.7% in the assay on NCI/ADR-RES ovarian; 34.6% in the assay with T-47D breast; 70.5% with MDA-MB-435 melanoma; 86.2% in the assay on SW-620 colon. Besides, the growth was 47.8% in the assay with MCF7 breast; 51.5% in the assay with HCT-116 colon; 88.4% in the assay on HCC-2998 colon; 77.5% in the assay on KM12 colon; 21.1% in the assay on MDA-MB-468 breast.

As for `CC(=C(c1ccc(OCCN2CCCCC2)cc1)c1ccc(OCCN2CCCCC2)cc1)c1ccccc1`, the growth is -31.3% (active) in the assay with RPMI-8226 leukemia; 53.5% in the assay on OVCAR-8 ovarian; 46.3% in the assay with OVCAR-5 ovarian; 63.8% in the assay on OVCAR-4 ovarian; 74.6% with SK-OV-3 ovarian; 60.7% in the assay with IGROV1 ovarian. The growth with OVCAR-3 ovarian is 28.3%; in the assay with HS 578T breast, 29.5%; with T-47D breast it was -20.3% (active); in the assay on BT-549 breast, 110%; with MDA-MB-435 melanoma, -66% (active); in the assay on SW-620 colon it was 12.3%. The growth is -48.3% (active) in the assay with MCF7 breast; 14.3% with HCT-116 colon; 15.7% in the assay on HCC-2998 colon; 24.4% in the assay with KM12 colon; 37.4% with MDA-MB-468 breast.

`COc1ccccc1[C@H]1C(C(=O)c2ccc(Cl)cc2)C2(N[C@@H]1c1ccccc1)C(=O)Nc1ccccc12` (some centres undefined): the growth with RPMI-8226 leukemia is 5.12% (active); with OVCAR-8 ovarian, 4.63% (active); in the assay on OVCAR-5 ovarian, -24.8% (active); with OVCAR-4 ovarian, 24.8%; in the assay with SK-OV-3 ovarian it was 16.9%; with IGROV1 ovarian, -3.06% (active). The growth in the assay on HS 578T breast was -12.9% (active); with NCI/ADR-RES ovarian, -69.7% (active); with T-47D breast, 6.01% (active); with BT-549 breast it was -22.7% (active); in the assay on MDA-MB-435 melanoma, -58.7% (active); in the assay with SW-620 colon, 5.84% (active). Also, the growth in the assay with MCF7 breast was -11.1% (active); with HCT-116 colon, 0.0933% (active); with HCC-2998 colon, -51.1% (active); in the assay on KM12 colon, -13.5% (active); in the assay on MDA-MB-468 breast, -29.6% (active).

In the case of `O=C(c1ccc(Cl)cc1)C1[C@H](c2ccc(Br)cc2)[C@@H](c2ccccc2)NC12C(=O)Nc1ccc(Br)cc12` (some centres undefined), the growth was -6.16% (active) in the assay on RPMI-8226 leukemia; -56.7% (active) in the assay on OVCAR-8 ovarian; -91.2% (active) in the assay with OVCAR-5 ovarian; -0.87% (active) with OVCAR-4 ovarian; 2.89% (active) in the assay with SK-OV-3 ovarian; -78.3% (active) with IGROV1 ovarian. Besides, the growth is -89.7% (active) in the assay on OVCAR-3 ovarian; -16.6% (active) in the assay with HS 578T breast; -54% (active) in the assay on T-47D breast; -73.3% (active) in the assay with BT-549 breast; -88.8% (active) in the assay with MDA-MB-435 melanoma; -71.6% (active) with SW-620 colon. Moreover, the growth is -43.3% (active) in the assay on MCF7 breast; 1.39% (active) with HCT-116 colon; -98.5% (active) in the assay on HCC-2998 colon; -50.8% (active) in the assay on KM12 colon; -98.9% (active) in the assay on MDA-MB-468 breast.

With `O=C1Nc2ccc(Cl)cc2/C1=C/c1ccc(OCc2ccc(Br)cc2F)cc1`, the growth with RPMI-8226 leukemia was 44.7%; with OVCAR-8 ovarian, 5.33% (active); in the assay on OVCAR-5 ovarian, 70.6%; in the assay with OVCAR-4 ovarian, -20.5% (active); in the assay with SK-OV-3 ovarian, 25.1%; with OVCAR-3 ovarian it was 0.51% (active). For the same compound, the growth in the assay with HS 578T breast was -0.705% (active); in the assay on NCI/ADR-RES ovarian it was 13.1%; with T-47D breast it was 10.1%; in the assay with BT-549 breast, 81.9%; in the assay with MDA-MB-435 melanoma it was 60.2%; in the assay with SW-620 colon, 23.6%. In addition, the growth with MCF7 breast was 12.1%; with HCT-116 colon it was -10.8% (active); in the assay with HCC-2998 colon, 77.5%; in the assay on KM12 colon it was 59.1%; with MDA-MB-468 breast, 92.6% and 48.8%.

Consider `Cc1ccc(CSc2nc(Cl)c(C#N)c(-c3ccc(F)cc3)n2)cc1`, for which the growth was 58.5% with RPMI-8226 leukemia; 83.8% in the assay with OVCAR-8 ovarian; 81.6% with OVCAR-4 ovarian; 88.3% with SK-OV-3 ovarian; 95.8% in the assay with IGROV1 ovarian; 86.3% with OVCAR-3 ovarian. For the same compound, the growth in the assay on HS 578T breast was 86.7%; in the assay with T-47D breast, 31.3%; in the assay on BT-549 breast it was 56.4%; in the assay with MDA-MB-435 melanoma, 99.7%; in the assay on SW-620 colon, 62.8%; with MCF7 breast it was 72.9%. The growth is 87.8% in the assay on HCC-2998 colon, 72.2% with KM12 colon and 80.3% in the assay on MDA-MB-468 breast.

Turning to `O=C1NC(=NC23CC4CC(CC(C4)C2)C3)N/C1=C\c1ccc2ncsc2c1`, the growth in the assay on RPMI-8226 leukemia was -14.7% (active); in the assay on OVCAR-8 ovarian it was 10.5%; in the assay on OVCAR-5 ovarian, -7.67% (active); in the assay on OVCAR-4 ovarian it was 8.44% (active); with SK-OV-3 ovarian it was 25.1%; in the assay with OVCAR-3 ovarian, -6.21% (active). In addition, the growth in the assay with HS 578T breast is -0.802% (active); in the assay with NCI/ADR-RES ovarian, -10.5% (active); in the assay on T-47D breast, -0.474% (active); with BT-549 breast, -11.5% (active); in the assay with MDA-MB-435 melanoma, 17.8%; in the assay on SW-620 colon it was 5.03% (active). The growth in the assay on MCF7 breast was -9.76% (active); with HCT-116 colon it was 14.1%; in the assay with HCC-2998 colon, 16.2%; in the assay with MDA-MB-468 breast it was -48.2% (active).
